Source: PubChem BioAssay (National Center for Advancing Translational Sciences (NCATS))
The list is not random: actives were taken first. Their share in the collection is about 17%.
DT40 TDP1 no CPT: qHTS for Inhibitors of human tyrosyl-DNA phosphodiesterase 1 (TDP1): qHTS in cells in absence of CPT; DT40 Tdp1-/- hTDP1 cells, no CPT, ATP luminescence, 48 h; Potency, µM (highest dose often 46.2 µM), hits mostly inhibitors; 15% of 420,000 active; AID 686978, 2013; note: nearly all actives have a fitted effect of over 55% in size
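DT40 Tdp1-/-;hTDP1 cells, no CPT (DMSO vehicle only), 400 cells/well; compounds pin-transferred; ≥48 hr, 37 °C; CellTiter-Glo 30 min RT dark, luminescence read.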
TGFb SMAD3 inh: inhibitors of TGF-b signaling; AID 588855; HepG2 CAGA-GFP TGF-b/SMAD3 reporter, GFP fluorescence, 18 h; TGF-beta stimulated, 500 pg/mL final; 1.2% of 410,000 active; Potency, µM (top dose mostly 46.1 µM), most hits filed as inhibitors; note: nearly all actives have a fitted effect of over 65% in size
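Inhibition of TGF-beta-driven CAGA-GFP reporter expression in HEPG2 cells is measured by cellular GFP fluorescence after 18 h stimulation with 500 pg/mL recombinant TGF-beta in 1% FBS medium at 37 degrees C.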
DT40 TDP1 CPT: growth inhibition of DT40 Tdp1-/-;hTDP1 cells with camptothecin (screen for TDP1 inhibitors); Potency, µM (titrated, usually from 46.2 µM), most hits filed as inhibitors; 12% of 420,000 active; chicken DT40 Tdp1-/-;hTDP1 cells + 20 nM CPT, ATP luminescence, 48 h; note: nearly all actives have a fitted effect of over 55% in size
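Cell growth measured by CellTiter-Glo luminescence after a minimum 48 h, 37 C compound exposure with 20 nM CPT in Tdp1-knockout DT40 cells stably expressing hTDP1, seeded 400/well; qHTS titration format.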
ATXN2 expr inh: inhibitors of ATXN2 expression; HEK-293 ATXN2-luciferase reporter, luminescence, 24 h; Potency, µM (titrated, usually from 57 µM), usual class: inhibitors; 0.72% of 360,000 active; note: nearly all actives have a fitted effect of over 55% in size
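qHTS (up to 57 uM final) was run with 24 h compound exposure of reporter cells at 37 °C. Each well was multiplexed: SteadyGlo luminescence measured ATXN2-luciferase expression after a fluorogenic Gly-Phe-AFC viability readout (25 uM final).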
HepG2 viability: kills HepG2 cells in TGF-b inhibitor counter-screen; HepG2 CAGA-GFP viability, ATP luminescence, 18 h; Potency, µM (series often up to 46.1 µM), most hits filed as cytotoxic; 0.76% of 410,000 active; AID 588856
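HepG2 CAGA-GFP cells (1000/well, DMEM with 1% FBS) received compound, then TGF-beta at 500 pg/mL final, and were incubated 18 hours at 37 degrees C. Viability was read by CellTiter-Glo luminescence. Media-only wells were set as complete cell-killing and DMSO as no toxicity.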
S2 tox: cell viability loss in ATXN counter-screen. S2 cells (HEK-293 line with an ATXN2-luciferase reporter) viability, CellTiter-Fluor protease fluorescence, 24 h. Potency, µM (highest dose often 56.7 µM), usual class: cytotoxic. 0.49% of 400,000 active. AID 651635; note: nearly all actives have a fitted effect of over 40% in size
A number is an active result; [ ] = another dose, or the depositor's remark. Calls come from the whole dose curve; as a rule, active = well fitted curve in the direction sought with a large enough effect; inconclusive = small, poorly fitted or top-dose-only effect, or another doubt; inactive = no such curve, though single readings can be large; an effect the other way counts as inactive or inconclusive.

`CSc1cccc(NC(=O)CC(c2cccs2)N2Cc3ccccc3C2=O)c1` (stereo not drawn) gave DT40 TDP1 no CPT inconclusive, TGFb SMAD3 inh inconclusive, DT40 TDP1 CPT 16µM, ATXN2 expr inh inactive, HepG2 viability inactive and S2 tox inactive.
Screening COc1ccc(NC(=O)C/C(C)=N/NC(=O)C(=O)NC2CCCCC2)c(OC)c1 returned DT40 TDP1 no CPT inactive, TGFb SMAD3 inh inactive, DT40 TDP1 CPT inactive, ATXN2 expr inh inactive, HepG2 viability inactive and S2 tox inactive.
Cc1ccc2c(c1)C1CN(C)CCC1N2C(=S)NC(=O)c1ccc(Br)cc1 (stereo not drawn) was read as DT40 TDP1 no CPT inconclusive, TGFb SMAD3 inh inactive, DT40 TDP1 CPT 9.2µM, ATXN2 expr inh inconclusive, HepG2 viability inactive and S2 tox inconclusive.
For Fc1ccc(Nc2c3c(nc4ccccc24)CCC3)cc1 the results were DT40 TDP1 no CPT 10.3µM, TGFb SMAD3 inh inconclusive, DT40 TDP1 CPT 5.17µM, ATXN2 expr inh inactive[11.3 µM], HepG2 viability inactive and S2 tox inconclusive.
CCOC(=O)CNC(=O)c1cc2c(=O)oc3ccccc3c2s1 was read as DT40 TDP1 no CPT inactive, TGFb SMAD3 inh inactive, DT40 TDP1 CPT inactive, ATXN2 expr inh inactive, HepG2 viability inactive and S2 tox inactive.
`CCNC(=O)C1(C)CCCN(Cc2noc(-c3c(C)noc3C)n2)C1` (stereo not drawn) gave DT40 TDP1 no CPT inactive, TGFb SMAD3 inh inactive, DT40 TDP1 CPT inactive, ATXN2 expr inh inactive, HepG2 viability inactive and S2 tox inactive.
COc1cccc(-c2nc(CS(=O)(=O)CC(=O)NCCC(C)C)c(C)o2)c1 was read as DT40 TDP1 no CPT inactive, TGFb SMAD3 inh inactive, DT40 TDP1 CPT inconclusive, ATXN2 expr inh inactive, HepG2 viability inactive and S2 tox inactive.
Screening Clc1c2c(nc3ccccc13)CCC2 returned DT40 TDP1 no CPT inactive, TGFb SMAD3 inh inactive, DT40 TDP1 CPT inactive, ATXN2 expr inh inactive, HepG2 viability inactive and S2 tox inactive.
Screening CC(C)(C)NC(=O)C1(C)CCC(=O)N1C1CC1 (stereo not drawn) returned DT40 TDP1 no CPT inactive, TGFb SMAD3 inh inconclusive, DT40 TDP1 CPT inactive, ATXN2 expr inh inactive, HepG2 viability inactive and S2 tox inactive.
Screening CC(C)CC(N)c1csc(NC(=O)Nc2ccccc2Cc2ccccc2)n1 (stereo not drawn) returned DT40 TDP1 no CPT 11.6µM, TGFb SMAD3 inh inconclusive, DT40 TDP1 CPT 11.6µM, ATXN2 expr inh inconclusive and HepG2 viability inactive.
For NC(=O)c1nc(C(=O)N2CCCCC2)c2ccccc2n1 the results were DT40 TDP1 no CPT inactive, TGFb SMAD3 inh inactive, DT40 TDP1 CPT inconclusive, ATXN2 expr inh inactive, HepG2 viability inactive and S2 tox inactive.
`COc1ccc(C(NC(C)=O)c2ccc3cccnc3c2O)c(OC)c1` (stereo not drawn) gave DT40 TDP1 no CPT 2.91µM, TGFb SMAD3 inh inactive, DT40 TDP1 CPT 3.66µM, ATXN2 expr inh 1.78µM, HepG2 viability inactive and S2 tox inconclusive.
CCC(C(=O)N1CCN(c2ccccc2F)CC1)n1nc(C)c2sc3ccccc3c2c1=O (stereo not drawn) was read as DT40 TDP1 no CPT inconclusive, TGFb SMAD3 inh inactive, DT40 TDP1 CPT inconclusive and HepG2 viability inactive.
`C/C(=N\NC(=S)Nc1ccc(C)c(C)c1)c1ccc(N2CCOCC2)cc1` gave DT40 TDP1 no CPT 5.8µM, TGFb SMAD3 inh inactive, DT40 TDP1 CPT 5.8µM, ATXN2 expr inh inactive, HepG2 viability inactive and S2 tox inactive.
